Experimental data as given in PubChem BioAssay (NCATS).
Results filed as inconclusive are left out. Where a call stands in place of a potency, no number is given. Activity calls are given as the source filed them. The call rests on the fitted dose curve; in most records, active means well fitted curve in the direction sought with a large enough effect; inconclusive means small, poorly fitted or top-dose-only effect, or another doubt; inactive means no such curve, though single readings can be large; an effect the other way counts as inactive or inconclusive.

Assays:
[1] = Quantitative High-Throughput drug screen in 47 multiple myeloma cell lines against the NCATS MIPE library collection: H1112_PLB cell viability assay (AID 1918967; further: nearly all actives have a fitted effect of over 30% in size; further: potency means the concentration at half of the fitted maximal effect)
In short: (§1)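 CellTiter-Glo ATP luminescence gave viability after 48 h compound treatment at 37C of 500 multiple myeloma cells per well. Normalisation used DMSO-only wells as 100% and media-only wells as 0% viability; primary qHTS of approved and investigational drugs.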

[2] = Quantitative High-Throughput drug screen in 47 multiple myeloma cell lines against the NCATS MIPE library collection: KMS27_JCRB cell viability assay (AID 1918970); further: nearly all actives have a fitted effect of over 30% in size; further: potency means the concentration at half of the fitted maximal effect
In short: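 Each line is seeded at 500 cells per well and treated with library compounds for 48 hours under 37 °C, 5% CO2. CellTiter-Glo is then added for 5 min at room temperature before median relative luminescence is recorded.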

[3] = Quantitative High-Throughput drug screen in 47 multiple myeloma cell lines against the NCATS MIPE library collection: KMS12BM_JCRB cell viability assay (AID 1918971); further: nearly all actives have a fitted effect of over 35% in size; further: potency means the concentration at half of the fitted maximal effect
In short: (§2)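 Steps: seed 500 cells per well; pin-transfer MIPE 4.0 library; incubate 48 h at 37C, 5% CO2, humidified; add CellTiter-Glo, 5 min room temperature; read luminescence.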

[4] = Quantitative High-Throughput drug screen in 47 multiple myeloma cell lines against the NCATS MIPE library collection: KMS12PE_JCRB cell viability assay (AID 1918972); further: nearly all actives have a fitted effect of over 30% in size; further: potency means the concentration at half of the fitted maximal effect
In short: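 Viability readout: CellTiter-Glo luminescence following 5 min room-temperature incubation with reagent. Prior exposure: 48 h, 37C, humidified 5% CO2, 500 cells per well.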

[5] = Quantitative High-Throughput drug screen in 47 multiple myeloma cell lines against the NCATS MIPE library collection: NCIH929_DSMZ cell viability assay (AID 1918978); further: nearly all actives have a fitted effect of over 35% in size; further: potency means the concentration at half of the fitted maximal effect
In short: (§3)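 Cells were exposed to library compounds for 48 hours, after which ATP was measured by CellTiter-Glo. Signal was taken as median relative luminescence units.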

[6] = Quantitative High-Throughput drug screen in 47 multiple myeloma cell lines against the NCATS MIPE library collection: OCIMY1_PLB cell viability assay (AID 1918979); further: nearly all actives have a fitted effect of over 35% in size
In short: as §3

[7] = Quantitative High-Throughput drug screen in 47 multiple myeloma cell lines against the NCATS MIPE library collection: MM1S_ATCC cell viability assay (AID 1918980); further: nearly all actives have a fitted effect of over 45% in size; further: potency means the concentration at half of the fitted maximal effect
In short: as §3

[8] = Quantitative High-Throughput drug screen in 47 multiple myeloma cell lines against the NCATS MIPE library collection: MM1R_ATCC cell viability assay (AID 1918981); further: nearly all actives have a fitted effect of over 35% in size; further: potency means the concentration at half of the fitted maximal effect
In short: as §3

[9] = Quantitative High-Throughput drug screen in 47 multiple myeloma cell lines against the NCATS MIPE library collection: KMS28PE_JCRB cell viability assay (AID 1918983); further: nearly all actives have a fitted effect of over 35% in size; further: potency means the concentration at half of the fitted maximal effect
In short: as §3

[10] = Quantitative High-Throughput drug screen in 47 multiple myeloma cell lines against the NCATS MIPE library collection: KMS34_JCRB cell viability assay (AID 1918985); further: nearly all actives have a fitted effect of over 40% in size
In short: as §3

[11] = Quantitative High-Throughput drug screen in 47 multiple myeloma cell lines against the NCATS MIPE library collection: OCIMY7_PLB cell viability assay (AID 1918987); further: potency means the concentration at half of the fitted maximal effect; nearly all actives have a fitted effect of over 65% in size
In short: as §3

[12] = Quantitative High-Throughput drug screen in 47 multiple myeloma cell lines against the NCATS MIPE library collection: Karpas25_ECACC cell viability assay (AID 1918968; further: nearly all actives have a fitted effect of over 35% in size; further: potency means the concentration at half of the fitted maximal effect)
In short: as §1

[13] = Quantitative High-Throughput drug screen in 47 multiple myeloma cell lines against the NCATS MIPE library collection: KMS26_JCRB cell viability assay (AID 1918975); further: nearly all actives have a fitted effect of over 45% in size; further: potency means the concentration at half of the fitted maximal effect
In short: as §2

[14] = Quantitative High-Throughput drug screen in 47 multiple myeloma cell lines against the NCATS MIPE library collection: MOLP8_DSMZ cell viability assay (AID 1918977); further: nearly all actives have a fitted effect of over 45% in size
In short: as §3

[15] = Quantitative High-Throughput drug screen in 47 multiple myeloma cell lines against the NCATS MIPE library collection: KMS20_JCRB cell viability assay (AID 1918973); further: nearly all actives have a fitted effect of over 45% in size; further: potency means the concentration at half of the fitted maximal effect
In short: as §1

[16] = Quantitative High-Throughput drug screen in 47 multiple myeloma cell lines against the NCATS MIPE library collection: L363_DSMZ cell viability assay (AID 1918984); further: nearly all actives have a fitted effect of over 40% in size; further: potency means the concentration at half of the fitted maximal effect
In short: as §3

[17] = Quantitative High-Throughput drug screen in 47 multiple myeloma cell lines against the NCATS MIPE library collection: MMM1_PLB cell viability assay (AID 1918976)
In short: as §3

[18] = Quantitative High-Throughput drug screen in 47 multiple myeloma cell lines against the NCATS MIPE library collection: KMS21BM_JCRB cell viability assay (AID 1918974); details: ATP luminescence, 48 h; viability: at 45.8 µM (top of the series) unless noted; further: potency means the concentration at half of the fitted maximal effect
In short: as §1

[19] = Quantitative High-Throughput drug screen in 47 multiple myeloma cell lines against the NCATS MIPE library collection: LP1_DSMZ cell viability assay (AID 1918982); further: nearly all actives have a fitted effect of over 35% in size
In short: as §3

Compound | Potency [1] | Potency [2] | Potency [3] | Potency [4] | Potency [5] | Potency [6] | Potency [7] | Potency [8] | Potency [9] | Potency [10] | Potency [11] | Potency [12] | Potency [13] | Potency [14] | Potency [15] | Potency [16] | Potency [17] | Potency [18] | Potency [19]
Cc1ccnc(NS(=O)(=O)c2ccc(NC(=O)Nc3ccc(S(=O)(=O)Nc4nccc(C)n4)cc3)cc2)n1 | inactive | 20.9 µM (active) | 6.62 µM (active) | 20.9 µM (active) | inactive | inactive | inactive | inactive | inactive | inactive | 23.5 µM (active) |  |  |  |  |  |  |  | 
CCc1ccc(CCOc2ccc(CC3SC(=O)NC3=O)cc2)nc1 (stereo unspecified) | inactive | inactive |  | inactive | inactive | inactive |  | inactive | inactive |  |  | inactive | inactive | inactive |  |  |  |  | 
CCC(=O)N[C@H]1CC[C@H](C(=O)N(C)c2ccc(-c3nc4ccccc4o3)cc2)C1 | 11.8 µM (active) | 20.9 µM (active) | inactive | 4.69 µM (active) | 2.96 µM (active) | inactive | 5.26 µM (active) | 3.72 µM (active) | 18.7 µM (active) |  | 8.33 µM (active) |  |  |  | 7.43 µM (active) | 16.6 µM (active) |  |  | 
Cc1cc(-c2ccc(CC(=O)Nc3ccc(-c4cccnc4)cc3)cc2)ccn1 | 18.7 µM (active) | 16.6 µM (active) | 18.7 µM (active) | 14.8 µM (active) | 23.5 µM (active) |  | inactive | inactive | 13.2 µM (active) |  | 23.5 µM (active) |  |  | inactive |  |  | 20.9 µM (active) |  | 
CNC(=O)c1ccc(C)c(-n2c(C)cc(OCc3ccc(F)cc3F)c(Br)c2=O)c1 | 7.43 µM (active) |  | 20.9 µM (active) | 18.7 µM (active) | 5.9 µM (active) |  |  |  |  |  | 8.33 µM (active) | 8.33 µM (active) |  |  |  |  |  |  | 
CCc1cc(Nc2nccc(-c3c(-c4ccc(OC)c(C(=O)Nc5c(F)cccc5F)c4)nc4ccccn34)n2)c(OC)cc1N1CCC(N2CCN(S(C)(=O)=O)CC2)CC1 | 10.5 µM (active) |  |  |  |  |  |  |  | 26.4 µM (active) |  |  | 7.43 µM (active) |  |  |  | 16.6 µM (active) |  |  | 
OC(CN1CCC(Cc2ccc(F)cc2)CC1)c1ccc(Cl)cc1 (stereo unspecified) | inactive | inactive | inactive | inactive | inactive |  |  |  |  |  |  |  | inactive | inactive |  | inactive |  | inactive | 
CCCc1nc2c(C)cc(-c3nc4ccccc4n3C)cc2n1Cc1ccc(-c2ccccc2C(=O)O)cc1 | inactive | 4.18 µM (active) | inactive |  | inactive | inactive | 26.4 µM (active) | inactive | inactive | inactive |  | inactive |  | inactive |  |  |  |  | 
Cn1cnc2c(F)c(Nc3ccc(Br)cc3Cl)c(C(=O)NOCCO)cc21 | 0.662 µM (active) | 0.469 µM (active) |  | 3.32 µM (active) | 0.105 µM (active) | inactive | 7.43 µM (active) | 18.7 µM (active) | 9.35 µM (active) |  | 0.0469 µM (active) | 16.6 µM (active) | 7.43 µM (active) |  | 0.0935 µM (active) | 0.833 µM (active) |  | 0.105 µM (active) | 
Cc1cccc(-c2nn(C(=S)Nc3ccccc3)cc2-c2ccnc3ccccc23)n1 | 16.6 µM (active) | inactive | 14.8 µM (active) | inactive | 2.35 µM (active) | inactive | 16.6 µM (active) |  | 18.7 µM (active) |  |  |  | 6.62 µM (active) |  |  |  |  |  | 
COc1nc(-c2ccc3c(c2)OCO3)n(-c2ccc(NC(=O)CSc3ccccc3)cc2)n1 | inactive | inactive |  | inactive |  | inactive |  | inactive | 14.8 µM (active) |  |  | inactive | 11.8 µM (active) |  |  |  | 7.43 µM (active) |  | inactive
COc1cc(F)c(F)c(Nc2ccc(I)cc2F)c1NS(=O)(=O)C1(C[C@H](O)CO)CC1 | 14.8 µM (active) | 16.6 µM (active) |  | 16.6 µM (active) | 18.7 µM (active) |  | 16.6 µM (active) | 10.5 µM (active) | 5.26 µM (active) |  | 16.6 µM (active) | 20.9 µM (active) | 13.2 µM (active) |  |  |  |  |  | 
O=C(O)CCc1ccc(NCc2cccc(Oc3ccccc3)c2)cc1 | inactive | inactive | inactive | inactive | inactive |  | inactive | inactive | inactive |  |  |  |  | inactive |  | inactive |  |  | 
O=C(C=Cc1ccc(/C=C/C(=O)Nc2ccc(C3=NCCN3)cc2)cc1)Nc1ccc(C2=NCCN2)cc1 | inactive | inactive |  | inactive | inactive | inactive |  |  |  |  |  | inactive |  | inactive | inactive |  |  |  | 
OC(CCN1CCCCC1)(c1ccccc1)C1CC2C=CC1C2 (stereo unspecified) | inactive | inactive |  | inactive | inactive | inactive |  |  | inactive | inactive |  | inactive | inactive | inactive |  |  |  |  | inactive
